# High-throughput results deposited in PubChem BioAssay by National Center for Advancing Translational Sciences (NCATS).
# NS1 inh: blocks influenza NS1 protein function; Potency, µM (highest dose often 46.1 µM), for the others: at the highest dose activity, positive = more growth; 270,000 tested, 0.4% active; AID 2326; calls by dose curve; further: potency means the concentration at half of the fitted maximal effect; actives are rising curves; nearly all actives have a fitted effect of over 50% in size
#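 Growth recovery, yeast-based: influenza A NS1 expressed in S. cerevisiae causes slow growth, and suppressors are detected by OD600. The parent strain without NS1 is used as positive control.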
# AmpC inh detg: inhibitors of E. coli AmpC beta-lactamase with detergent | P00811 | AmpC hydrolysis of nitrocefin, absorbance 480 nm, 0.01% Triton | Potency, µM (titrated, usually from 114 µM), for inactives: at the top dose activity change, negative = inhibition, usual class: inhibitors | 370,000 tested, 0.041% active | AID 485294;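 further: potency means the concentration at half of the fitted maximal effect; 0% = no-compound wells and -100% = no-enzyme wells; nearly all actives have a fitted effect of over 25% in size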
# Target sequence (P00811 whole entry, looked up): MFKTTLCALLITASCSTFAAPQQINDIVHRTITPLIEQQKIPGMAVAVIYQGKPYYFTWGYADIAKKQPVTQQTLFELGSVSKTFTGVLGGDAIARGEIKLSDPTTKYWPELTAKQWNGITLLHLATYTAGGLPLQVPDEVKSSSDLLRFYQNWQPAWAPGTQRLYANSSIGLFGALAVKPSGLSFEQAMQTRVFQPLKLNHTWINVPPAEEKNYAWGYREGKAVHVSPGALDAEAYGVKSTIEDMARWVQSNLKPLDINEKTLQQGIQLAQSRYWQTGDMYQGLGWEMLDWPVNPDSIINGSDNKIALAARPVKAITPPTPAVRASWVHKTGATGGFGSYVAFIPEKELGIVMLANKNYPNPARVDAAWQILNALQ
#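 AmpC (5.3 nM in the dispensed reagent) in 20 mM phosphate pH 7.0 with 0.01% (detergent screen) or 0.0001% Triton X-100 was preincubated with compounds for 15 min at room temperature. Nitrocefin was then added from an 800 uM solution, and hydrolysis was followed at 480 nm.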
# AmpC inh no detg: inhibitors of E. coli AmpC beta-lactamase without detergent; P00811; AmpC nitrocefin hydrolysis, absorbance 480 nm, 0.0001% Triton; Potency, µM (highest dose often 57.1 µM), for inactives: at the top dose activity change, negative = inhibition, most hits filed as inhibitors; 330,000 tested, 0.52% active;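 further: potency means the concentration at half of the fitted maximal effect; plate controls were no compound for no effect and no enzyme for full effect; nearly all actives have a fitted effect of over 20% in size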
#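 20 mM phosphate pH 7.0 + 0.01% (detergent screen) or 0.0001% Triton X-100; 5.3 nM AmpC reagent; cpd preinc 15 min RT; nitrocefin (800 uM stock) to start; A480 q20 s × 4 min; Activity was normalised to no-enzyme and no-compound control wells.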
# Shiga toxin inh: Shiga toxin inhibition; inhibition, % at 38.7 µM; 290,000 tested, 9.2% active; Vero cells, Shiga toxin protein synthesis inhibition reporter; in the data active means inhibition mostly above about 28%, no sharp cut-off; inactive means mostly below about 43%; further: 0% is about no effect
# CHX counter: counter-screen for Shiga toxin inhibitors: cycloheximide protein synthesis inhibition. max response, %. cell reporter, cycloheximide protein synthesis inhibition counterscreen. 300,000 tested, 12% active. AID 2314; in the data active means max response mostly above about 13%, no sharp cut-off; inactive means mostly below about 14%; further: read at 38.3 µM for the half of the compounds with a filed dose; 0% is about no effect
# * = called active by the depositor; u = inconclusive; x = no result shown; + = active, no number. The full list was thinned out, with hits kept by preference. Unless noted, the call rests on the fitted dose curve; in most records, active means well fitted curve in the direction sought with a large enough effect; inconclusive means small, poorly fitted or top-dose-only effect, or another doubt; inactive means no such curve, though single readings can be large; an effect the other way counts as inactive or inconclusive.
SMILES,NS1 inh,AmpC inh detg,AmpC inh no detg,Shiga toxin inh,CHX counter
CCOC(=O)CSC(=S)NC(=O)c1ccc(OC)cc1,15%,-14%,-13%,12,2
O=C(Nc1ccc2c(c1)OCCO2)c1ccc(Cl)cc1Cl,2%,u,-30%,x,24*
Cc1cccc(NC(=O)c2ccc3c(c2)OCCO3)c1C,3%,-4%,-31%,109*,47*
COc1ccc2oc(C(=O)OCC(=O)Nc3ccc(C(=O)N(C)C)cc3)c(C)c2c1,2%,-1%,8%,14,17*
O=C(CCOc1ccccc1)N(Cc1cccnc1)c1nc2c(F)cc(F)cc2s1,x,6%,x,x,x
Cc1csc(SCC(=O)Nc2ccccc2C)n1,x,-13%,-9%,x,x
NS(=O)(=O)c1ccc(NC(=O)COC(=O)C2CCCCC2)cc1,-3%,-2%,-25%,40*,33*
Cc1cccc(-c2nnc(-c3cccc(NC(=O)Cc4cccs4)c3)o2)c1,-30%,u,8%,13,20*
NNc1nc(-c2ccccc2)cs1,11%,1%,-33%,93,34*
CN(c1nc(-c2ccc(Br)cc2)cs1)C1CCS(=O)(=O)C1 (stereo unspecified),x,-7%,35%,43,19*
CC(OC(=O)C1=Cc2ccccc2OC1)C(=O)NC(C)(C)C (stereo unspecified),6%,-4%,-15%,-10,-1
CC(C)n1c(-c2ccc(N(C)C)cc2)nc2ccccc21,-93%,-1%,-11%,114*,29*
CC(C)c1onc(C(=O)Nc2cccc(Cl)c2)c1[N+](=O)[O-],x,-7%,14%,35,25*
COc1ccc(CCNC(=O)CSc2nnc(-c3ccc(C)cc3)c(-c3ccc(C)cc3)n2)cc1OC,x,5%,x,x,x
CC(C)(N)C(=O)N[C@@H]1C(=O)N2[C@@H]1SC(C)(C)[C@H]2C(=O)O,-6%,x,x,x,x
CCc1ccc(NC(=O)c2cccc(C(=O)Nc3ccc(CC)cc3)n2)cc1,-4%,u,-27%,42,13
CC(C)=CC(=O)Nc1nnc(-c2ccccc2C)s1,-2%,1%,87%,77*,28*
Cc1ccc(-c2nc(C#N)c(N3CCCCC3)o2)cc1,-9%,-7%,-10%,22,2
O=C(Oc1ccc(S(=O)(=O)F)cc1F)c1ccccc1Cl,-16%,x,x,x,x
Cc1nc(SCC(=O)Nc2nc3ccccc3s2)c(C#N)c(C)c1C,16%,-10%,-25%,34,29*
O=C(Nc1nc2cc3c(cc2s1)OCCO3)c1ccco1,-28%,-7%,-19%,-14,-8
Cc1ccc(-n2c(SCC(=O)N3CCCc4ccccc43)nc3c([nH]c4ccccc43)c2=O)cc1,x,3%,x,x,x
Cc1ccc(NCc2cccn2-c2nnc(N3CCC(C(=O)NCCc4ccc(Cl)cc4)CC3)s2)cc1,x,18%,x,x,x
COc1ccccc1NC(=O)/C=C\c1ccco1,-2%,-4%,-12%,68*,41*
COc1cc(CNc2ccc(N3CCCC3)cc2)ccc1OCc1ccccc1,-28%,-15%,-22%,55*,42*
SMILES,NS1 inh,AmpC inh detg,AmpC inh no detg,Shiga toxin inh,CHX counter
O=C(CCNc1ccccc1)c1ccc2c(c1)OCO2,-81%,4%,-32%,71*,63*
CC1CCCN(C(=O)COC(=O)C2=COCCO2)C1 (stereo unspecified),x,x,-14%,x,x
CCOC(=O)c1cnc(SCCN2CCOCC2)nc1N,5%,-7%,-16%,34,18*
OCCn1c(-c2ccc3c(c2)OCO3)csc1=Nc1ccccc1,-48%,u,2%,46*,37*
CC(=O)N1CCOc2cc(S(=O)(=O)Nc3c(C)cccc3C(C)C)c(Cl)cc21,x,19%,120%,x,x
CCc1cc(C)cc(OCCNC(=O)c2cncc(Br)c2)c1,-13%,u,0%,-7,2
CCc1noc(C)c1C(=O)Nc1nc2c(C)cccc2s1,x,-21%,-20%,x,x
O=C(Nc1nccc(-c2cccs2)n1)c1cccs1,-56%,0%,-4%,67*,31*
O=C(Nc1cccc(C(F)(F)F)c1)c1scc2c1OCCO2,x,2%,2%,36,38*
O=C(CNC(=O)c1ccc(Cl)cc1)c1ccc(Cl)cc1,0%,-13%,-34%,52*,16*
CCOC(=O)c1c(C)[nH]c(C)c1C(=O)COC(=O)CNC(=O)C1CCCCC1,0%,-1%,12%,33,-2
COc1ccc(C(=O)OCC(=O)Nc2sccc2C(N)=O)cc1[N+](=O)[O-],x,2%,-9%,x,x
Cc1ccc(NC(=O)c2cc(F)c(F)cc2Cl)nc1,-8%,2%,-11%,49*,58*
O=C(NC(=S)Nc1ccc(N2CCOCC2)cc1)c1cccc(Cl)c1,5%,-5%,-9%,29,5
Cc1nc(N2CCC3(CC2)OCCO3)c2nnn(Cc3ccccc3F)c2n1,-31%,2%,122%,57*,43*
O=C(Nc1ccccc1)c1cccc(C(F)(F)F)c1,-3%,-5%,-22%,33*,11*
COc1ccc(C(=O)Nc2ccc(Cl)cc2C(=O)NCc2ccco2)cc1OC,-52%,-3%,41%,55*,43*
COc1ccc(C(=O)N/C(=C\c2cn(C)c3ccccc23)C(=O)NCCCn2ccnc2)cc1,-1%,-4%,72%,19,-2
CCCCCn1ncc2c3sc(C)cc3n(C)c2c1=O,x,x,x,91*,32*
CC(C)(C)NC(=O)NC(=O)CN1CCN(C(c2ccccc2)c2ccccc2)CC1,x,4%,136%,1,5
CC(C)(CC(=O)O)CC(=O)N1CCN(c2nc3cc(Cl)ccc3s2)CC1,-1%,-2%,-11%,-5,-2
COc1ccc(C2=NN(C(=O)CCC(=O)O)C(c3ccc(OC)c(OC)c3)C2)cc1 (stereo unspecified),27%,4%,1%,15,-1
O=C(O)c1ccc(COc2ccc(Cl)cc2)o1,-40%,-9%,-17%,42,24*
O=c1c2c(nc3cc(-c4ccc(Cl)cc4)[nH]n13)CCS2,12%,-5%,-20%,30,51*
O=C(COC(=O)C1CC1)NCc1ccccc1,x,-5%,-13%,x,x
COc1cc(/C=C2/C(=N)N3N=C(CC(=O)N4CCOCC4)SC3=NC2=O)ccc1OCc1ccccc1F,17%,-7%,-31%,43,26*
O=C(CCc1nnc(CCCc2ccccc2)o1)NCCCC1CCCC1,-1%,-4%,172%,120*,41*
CC(=O)Nc1ccc(N=Nc2ccc(O)cc2)cc1,-5%,-7%,-26%,+,35*
CC(=O)Oc1ccccc1C(=O)N(C1CCCCC1)C1CCCCC1,-32%,-2%,43%,-16,-1
O=C1/C(=C/c2ccccc2Cl)SC(=S)N1CCCC(=O)N(CCO)c1ccccc1,-40%,-8%,77%,-13,-4
